# Measurements as given in PMC12136788.
# Numbering of substitutions follows the chain as printed. The full ranking holds about 24,000 sequences; the median of “enrichment r” is about 0.99, and the highest 2% start at about 3.7. This is one part of a sample in which the highest values are shown more often than they occur.
# T1: UNK ZnF1-3 (human, UniProt Q9C0B0 31-174)
# T1 sequence: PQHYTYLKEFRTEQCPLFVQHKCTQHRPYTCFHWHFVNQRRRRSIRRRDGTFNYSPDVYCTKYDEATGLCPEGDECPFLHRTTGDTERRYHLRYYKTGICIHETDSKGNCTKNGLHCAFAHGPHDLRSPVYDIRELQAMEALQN
# B1: chr1:225611761:225611762:-_ENSG00000143815_ENST00000272163|hu_mus|hu_hu_hu_mus_True|78_108 (ssRNA)
# RNA: GGGAGUUCUACAGUCCGACGAUCCCAGGCCAUCGACCUCUGACCACUUCACCCUCAGCAAAUUUCCUACUUGGCAUUUUCUAAAAUUAGUCUGGCCGCGCUCCGGCGGGAACUCCAGCCACUCCAGGACAGUCACCAGCAGCCCAACAGAGGAUUGAGCAUCA
# B2: 71781198_71781318_2220_CDS_ENSMUSG00000008305_ENSMUST00000030095|mouse|control|control (ssRNA)
# RNA: GGGAGUUCUACAGUCCGACGAUCCACGCAGCUCUCGUGGAGGUGCAGCUGGUACUUGUCAGGCUUGUUCACAUGCAGAACUUCCACGUUGCUGCUUUCCAUGCCCACAGCAAGCCACUCCCCAGUUGGGCAAUAUCCCAAAGACAACAGAGGAUUGAGCAUCA
# B3: chr3:57561382:57561383:-_ENSG00000168374_ENST00000303436|hu_hu|FALSE|FALSE (ssRNA)
# RNA: GGGAGUUCUACAGUCCGACGAUCUAGCAGCACUGCAUCUCUCAAUUCAUCUACCAGAAGCAUUUUCUGCAGCUCAUCUGCUACUUCCUGAAUUCUUUCACGAUCGUUGCUAUCUACCACAAAAAUAAGACCCUGGGUAUUCUGCAACAGAGGAUUGAGCAUCA
# B4: chr1:163295886:163295887:+_ENSG00000143228_ENST00000271452|hu_mus|motif|central (ssRNA)
# RNA: GGGAGUUCUACAGUCCGACGAUCGGUUUUUGCCAUCUGCUCCUGUUAAUAAUUUAUUGCGAAUAUGAACCACAAGCUCAGCGGCAUUGUAUCUGGGGAAUGACAAAGUUUCCAUUAUGGGAGUCUCCUCCCUGAGUAUUGUUGCAACAGAGGAUUGAGCAUCA
# B5: chr6:29525140:29525141:-_ENSMUSG00000012535_ENSMUST00000012679|mus_hu|FALSE|FALSE (ssRNA)
# RNA: GGGAGUUCUACAGUCCGACGAUCGUUAGUUUUGUACAAAUGUUCCCCCAGUCGGUACCAAAAGUUAAAUGAAAUUUCUACUACCUCAUAUUGAGGAUGGCCUGCACAGAUAAGCAGCAGCUCCAGAGUUCGAAGGUCCCCAAGCAACAGAGGAUUGAGCAUCA
# B6: chr19:16212804:16212805:+_ENSG00000167460_ENST00000300933|hu_hu|motif|central (ssRNA)
# RNA: GGGAGUUCUACAGUCCGACGAUCAGGAAAUAUGCAAAAGAACAUCACAUCAAGGAUCAAUUAAUUACCAUCUAUUAAUUACGGUAUGUGGGUAAUUAUGACUAUUUCCCAAGCAUUCUACGUUGACUGCUUGAGAAGAUGUUUCAACAGAGGAUUGAGCAUCA
# B7: chr7:155493584:155493585:+_ENSG00000184863_ENST00000401878|hu_mus|FALSE|FALSE (ssRNA)
# RNA: GGGAGUUCUACAGUCCGACGAUCAGAAAGUUCCAAAGUUUCUGGAAUGUUCCUUCUCUCUCUAGUUACAUCUGAAAGCCUAAUAAUUGUUCCUUCUUUCCUUUCAGUUUUAAAACGUAAUCGUCCAGAUUCUUCAUCAUCAUCCAACAGAGGAUUGAGCAUCA
# B8: chr1:36770067:36770068:+_ENSG00000054118_ENST00000354618|hu_hu|motif|central (ssRNA)
# RNA: GGGAGUUCUACAGUCCGACGAUCUCUUUCAAGAAUCAAAGUUUCCCAAAUUAAAUGUUUCUAAUAUUACUACAUAUGCCGGAAAAAAGAAAAAAAAAAAAAAAAAGGAGGGGGCUUUUAAAAUCAGGACAGGGGAAAAGAGAUCAACAGAGGAUUGAGCAUCA
# B9: chr1:36770067:36770068:+_ENSG00000054118_ENST00000354618|hu_hu|FALSE|FALSE (ssRNA)
# RNA: B8 RNA with G80U, G81A
# B10: chr1:201104638:201104639:-_ENSG00000116857_ENST00000367334|hu_hu|FALSE|FALSE (ssRNA)
# RNA: GGGAGUUCUACAGUCCGACGAUCAGAGAUCAGAGACCACAUCCCUCUUCCCUAAUCAAAAUAGCCAAGUACAACAUUUCUAAAGUUAGGGAGAAGGAGGAAAAAUGCCACAGGCUUUUAAAGGGAAGACUGGAACCGAGGGAACAACAGAGGAUUGAGCAUCA
# B11: chr1:36770067:36770068:+_ENSG00000054118_ENST00000354618|hu_mus|FALSE|FALSE (ssRNA)
# RNA: GGGAGUUCUACAGUCCGACGAUCUUAAGAGUCAAAGUUGCCCAAAUUAAAAUCUUUACACUAAUAUUACUAUAUAUCCCCUAAAAAGAAGAAAAAGAAAAAAGGAUUUCUUAAUAAAACUCAGGACAGGAAGAGACUGAAAACCAACAGAGGAUUGAGCAUCA
# B12: chr1:59925254:59925255:+_ENSMUSG00000067336_ENSMUST00000087435|mus_hu|FALSE|FALSE (ssRNA)
# RNA: GGGAGUUCUACAGUCCGACGAUCAUCUUGUUCUGAACAUGGAUUGCUGUUGUUGUUAUUGGAAUUAGUUCGGCCACCUUCUAGUGGCCGUUCCCUCCUGUCCACAAGACGAUCCAGAACACCUUCAUCAUGGCCAGCUUGUUGCAACAGAGGAUUGAGCAUCA
# B13: chr4:101271765:101271766:+_ENSMUSG00000028528_ENSMUST00000094953|mus_mus|motif|central (ssRNA)
# RNA: GGGAGUUCUACAGUCCGACGAUCAGACUUGGGUGACAAGUUGUAUACUGUGUAGUGGUCAAGAUGUCUGGAAUCCAAAAAGCGGCGGAUGUCAUCAACCUGAUUCCUGAAUCCUAUGUCAACACUAUCCACAGGAAAGGACAUCAACAGAGGAUUGAGCAUCA
# Molecular target: T1, UNK ZnF1-3
# Assay: nsRBNS (natural sequence RNA bind-n-seq); RBNS binding buffer (assumed for nsRBNS): 25 mM Tris pH 7.5, 150 mM KCl, 3 mM MgCl2, 0.01% Triton X-100, 500 ug/ml BSA, 20 U/ml SUPERase-In, 4 C; UNK is unkempt and MSI1 is Musashi-1; names of the RNAs are library labels; protein concentration not given here; high values mean tight binding
row,Binder,binding signal
1,B1,1.33 enrichment R
2,B2,0.78 enrichment R
3,B3,0.947 enrichment R
4,B4,1.12 enrichment R
5,B5,0.862 enrichment R
6,B6,0.67 enrichment R
7,B7,0.81 enrichment R
8,B8,3.96 enrichment R
9,B9,4.92 enrichment R
10,B10,2.05 enrichment R
11,B11,2.39 enrichment R
12,B12,0.391 enrichment R
13,B13,0.93 enrichment R
